± gives the standard deviation.
What was measured:
Experiment in all cases: peptide microarray binding signal (635 nm), min-max normalized on array (fraction of array maximum); higher = stronger binding
[1] = biological target: T1, HaloTag-ATRX ADD domain (163-292)
T1 chain: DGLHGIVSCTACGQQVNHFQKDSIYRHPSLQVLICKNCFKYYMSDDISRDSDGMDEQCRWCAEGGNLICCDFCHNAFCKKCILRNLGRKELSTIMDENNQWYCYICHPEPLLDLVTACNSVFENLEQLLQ
Outline: (§1)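 For each library, binding signal was taken as the triplicate-spot mean intensity and then min-max scaled. Spots of histone 13-mer peptide–cellulose conjugates on nitrocellulose, printed in triplicate with a Cy3 tracer, were probed for 1 h at 4°C with either biotin-labelled HaloTag reader fusions (10 nM to 1 μM) and streptavidin-Alexa Fluor 647 or rabbit histone antibodies (1:10,000 to 1:2,000) and anti-rabbit Alexa 647. Readout at 635 nm came from an Axon GenePix 4000B.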

[2] = biological target: HaloTag-ING2 PHD (mouse Ing2 200-280)
Outline: as §1

[3] = biological target: anti-H3K4me3 antibody ab8580
Outline: as §1

[4] = biological target: anti-H3K9me3 antibody ab8898
Outline: as §1

[5] = peptide region: H3 5-17, peptide modifications: H3T11ph H3K14me2, binder concentration: 1:2,000 dilution
[6] = peptide region: H3 5-17, peptide modifications: H3T11ph H3K14me2, binder concentration: 1:10,000 dilution
[7] = peptide region: H3 11-23, peptide modifications: H3K14ac H3K18me2, binder concentration: 1:2,000 dilution
[8] = peptide region: H3 11-23, peptide modifications: H3K14ac H3K18me2, binder concentration: 1:10,000 dilution
[9] = peptide region: H3 5-17, peptide modifications: H3T11ph, binder concentration: 1:2,000 dilution
[10] = peptide region: H3 5-17, peptide modifications: H3T11ph, binder concentration: 1:10,000 dilution
[11] = peptide region: H3 11-23, peptide modifications: H3K14ac H3R17me2a, binder concentration: 1:2,000 dilution
[12] = peptide region: H3 11-23, peptide modifications: H3K14ac H3R17me2a, binder concentration: 1:10,000 dilution
[13] = peptide region: H3 5-17, peptide modifications: H3T11ph H3K14ac, binder concentration: 1:2,000 dilution
[14] = peptide region: H3 5-17, peptide modifications: H3T11ph H3K14ac, binder concentration: 1:10,000 dilution

B1: H3 5-17 Q T A R K S Tph G G Kme2 A P R (peptide)
chain: QTARKSTGGKAPR
With B1 the “peptide microarray binding signal” value ([1]; peptide region: H3 5-17, peptide modifications: H3T11ph H3K14me2, binder concentration: 50 nM) was 0.00216 ± 8e-05, the “peptide microarray binding signal” value ([1]; peptide region: H3 5-17, peptide modifications: H3T11ph H3K14me2, binder concentration: 500 nM) was 0.00505 ± 0.00083 and the “peptide microarray binding signal” value ([2]; peptide region: H3 5-17, peptide modifications: H3T11ph H3K14me2, binder concentration: 10 nM) was 0.00239 ± 0.00024. The “peptide microarray binding signal” value ([2]; peptide region: H3 5-17, peptide modifications: H3T11ph H3K14me2, binder concentration: 100 nM) was 0.00213 ± 0.00021, the “peptide microarray binding signal” value [3, 5] was 0.00496 ± 0.0019 and the “peptide microarray binding signal” value [3, 6] was 0.00605 ± 0.0024. The “peptide microarray binding signal” value [4, 5] was 0.00177 ± 0.00016 and the “peptide microarray binding signal” value [4, 6] was 0.00248 ± 0.00058.

B2: H3 11-23 T G G Kac A P R Kme2 Q L A T K (peptide)
chain: TGGKAPRKQLATK
B2 was tested, and the “peptide microarray binding signal” value ([1]; peptide region: H3 11-23, peptide modifications: H3K14ac H3K18me2, binder concentration: 50 nM) was 0.00727 ± 0.00061, the “peptide microarray binding signal” value ([1]; peptide region: H3 11-23, peptide modifications: H3K14ac H3K18me2, binder concentration: 500 nM) was 0.0126 ± 0.00024 and the “peptide microarray binding signal” value ([2]; peptide region: H3 11-23, peptide modifications: H3K14ac H3K18me2, binder concentration: 10 nM) was 0.0171 ± 0.0046. The “peptide microarray binding signal” value ([2]; peptide region: H3 11-23, peptide modifications: H3K14ac H3K18me2, binder concentration: 100 nM) was 0.031 ± 0.014, the “peptide microarray binding signal” value [3, 7] was 0.0176 ± 0.0051 and the “peptide microarray binding signal” value [3, 8] was 0.0145 ± 0.0016. The “peptide microarray binding signal” value [4, 7] was 0.00399 ± 0.00012 and the “peptide microarray binding signal” value [4, 8] was 0.00346 ± 0.0001.

B3: H3 5-17 Q T A R K S Tph G G K A P R (peptide)
chain: QTARKSTGGKAPR
With B3 the “peptide microarray binding signal” value ([1]; peptide region: H3 5-17, peptide modifications: H3T11ph, binder concentration: 50 nM) was 0.0138 ± 0.005, the “peptide microarray binding signal” value ([1]; peptide region: H3 5-17, peptide modifications: H3T11ph, binder concentration: 500 nM) was 0.014 ± 0.0037 and the “peptide microarray binding signal” value ([2]; peptide region: H3 5-17, peptide modifications: H3T11ph, binder concentration: 10 nM) was 0.0156 ± 0.0015. The “peptide microarray binding signal” value ([2]; peptide region: H3 5-17, peptide modifications: H3T11ph, binder concentration: 100 nM) was 0.0409 ± 0.0057, the “peptide microarray binding signal” value [3, 9] was 0.0044 ± 0.0008 and the “peptide microarray binding signal” value [3, 10] was 0.00553 ± 0.00047. For the same binder, the “peptide microarray binding signal” value [4, 9] was 0.00195 ± 7.3e-05 and the “peptide microarray binding signal” value [4, 10] was 0.00254 ± 0.00012.

B4: H3 11-23 T G G Kac A P Rme2a K Q L A T K (peptide)
chain: TGGKAPRKQLATK
B4 was tested, and the “peptide microarray binding signal” value ([1]; peptide region: H3 11-23, peptide modifications: H3K14ac H3R17me2a, binder concentration: 50 nM) was 0.00981 ± 0.001, the “peptide microarray binding signal” value ([1]; peptide region: H3 11-23, peptide modifications: H3K14ac H3R17me2a, binder concentration: 500 nM) was 0.0127 ± 0.00086 and the “peptide microarray binding signal” value ([2]; peptide region: H3 11-23, peptide modifications: H3K14ac H3R17me2a, binder concentration: 10 nM) was 0.0112 ± 0.00063. The “peptide microarray binding signal” value ([2]; peptide region: H3 11-23, peptide modifications: H3K14ac H3R17me2a, binder concentration: 100 nM) was 0.0221 ± 0.00099, the “peptide microarray binding signal” value [3, 11] was 0.00436 ± 0.00064 and the “peptide microarray binding signal” value [3, 12] was 0.00445 ± 0.00022. For the same binder, the “peptide microarray binding signal” value [4, 11] was 0.00344 ± 0.00027 and the “peptide microarray binding signal” value [4, 12] was 0.002479 ± 2.2e-05.

B5: H3 5-17 Q T A R K S Tph G G Kac A P R (peptide)
chain: QTARKSTGGKAPR
In the case of B5, the “peptide microarray binding signal” value ([1]; peptide region: H3 5-17, peptide modifications: H3T11ph H3K14ac, binder concentration: 50 nM) is reported as 0.00514 ± 0.00023, the “peptide microarray binding signal” value ([1]; peptide region: H3 5-17, peptide modifications: H3T11ph H3K14ac, binder concentration: 500 nM) is reported as 0.015 ± 0.0014 and the “peptide microarray binding signal” value ([2]; peptide region: H3 5-17, peptide modifications: H3T11ph H3K14ac, binder concentration: 10 nM) is reported as 0.00597 ± 0.00044. The “peptide microarray binding signal” value ([2]; peptide region: H3 5-17, peptide modifications: H3T11ph H3K14ac, binder concentration: 100 nM) was 0.0333 ± 0.0053, the “peptide microarray binding signal” value [3, 13] was 0.000868 ± 6.7e-05 and the “peptide microarray binding signal” value [3, 14] was 0.000685 ± 1.9e-05. The “peptide microarray binding signal” value [4, 13] was 0.00394 ± 0.0008 and the “peptide microarray binding signal” value [4, 14] was 0.00156 ± 3e-05.

From the supplement of paper PMC4022240
